NPC1 promoter act: activators of NPC1 promoter | Potency, µM (series often up to 9.22 µM), inactives show at the highest dose activation, hits mostly activators | 320,000 tested, 2.4% active | Huh7 NPC1 promoter luciferase reporter, 24 h; note: % of control where 0% means no effect; nearly all actives have a fitted effect of over 60% in size
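Readout is luciferase luminescence, reflecting NPC1 promoter activation in stably transfected Huh7 cells after 24 h compound exposure at 37 °C in reduced-serum medium with 10% FBS.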
SMN2 splice enh: increases expression of the SMN2 splice variant; HEK293 SMN2-luciferase splicing reporter, luminescence, 30-36 h; 210,000 tested, 2.8% active; Potency, µM (doses to about 46.1 µM), for inactives: at the highest dose activity change, positive = activation, most hits filed as activators; note: % of control where 0% means no effect; nearly all actives have a fitted effect of over 55% in size
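HEK293 cells carry an SMN2 […]–luciferase reporter in which exon 7 inclusion puts luciferase in frame. Cells were plated 10-12 h before compound addition, then incubated 30-36 h at 37C. ONE-Glo luminescence was read; sodium butyrate at 4.5 mM final served as control.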
FLuc modulator: inhibits or activates purified firefly luciferase, miR-21 counter-screen. P08659. purified FLuc, Km substrates, luminescence inhibition. Potency, µM (titrated, usually from 57.5 µM), without a hit: at the top dose activity change, negative = inhibition, hits mostly inhibitors. 360,000 tested, 6.9% active;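 note: plate controls were vehicle for no effect and reference inhibitor for full effect; nearly all actives have a fitted effect of over 55% in size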
Target sequence (P08659 whole entry, looked up): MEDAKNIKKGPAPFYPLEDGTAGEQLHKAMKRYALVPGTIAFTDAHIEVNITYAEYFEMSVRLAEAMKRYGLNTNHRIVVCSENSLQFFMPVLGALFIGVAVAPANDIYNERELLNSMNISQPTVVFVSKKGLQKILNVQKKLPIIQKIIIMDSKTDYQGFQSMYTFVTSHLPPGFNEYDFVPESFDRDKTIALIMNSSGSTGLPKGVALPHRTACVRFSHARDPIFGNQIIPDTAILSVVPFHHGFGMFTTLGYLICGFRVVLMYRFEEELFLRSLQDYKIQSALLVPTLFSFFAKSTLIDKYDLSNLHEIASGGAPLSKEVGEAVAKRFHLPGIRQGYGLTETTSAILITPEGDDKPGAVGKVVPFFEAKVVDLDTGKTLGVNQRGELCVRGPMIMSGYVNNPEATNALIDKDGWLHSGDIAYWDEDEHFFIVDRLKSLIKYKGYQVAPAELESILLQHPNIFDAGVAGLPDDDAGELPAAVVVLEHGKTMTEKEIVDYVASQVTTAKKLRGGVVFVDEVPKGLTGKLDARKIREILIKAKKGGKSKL
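Purified P. pyralis luciferase, 10 nM final, with Km-level 10 uM D-luciferin and 10 uM ATP in 50 mM Tris acetate pH 7.5, 10 mM Mg acetate, 0.01% Tween-20, 0.05% BSA; 6-point qHTS titration about 60 µM downward; luminescence read.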
Rab9 promoter act: Rab9 promoter activation; 320,000 tested, 2.8% active; Potency, µM (series often up to 9.22 µM), for inactives: top-dose activation, negative = inhibition, actives largely listed as activators; Huh7 Rab9 promoter-luciferase reporter, luminescence, 24 h; note: % of control where 0% means no effect; nearly all actives have a fitted effect of over 60% in size
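Cell-based reporter: Huh7 stable for Rab9 promoter-driven luciferase, plated in reduced-serum medium with 10% FBS at 1500 cells/well, compound-treated 24 h at 37 °C, luminescence read after 10 min reagent.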
ELG1 genotoxic: genotoxicity induction in ELG1-luciferase HEK293T cells. Potency, µM (titrated, usually from 46 µM), for the others: top-dose activity change, positive = activation, usual class: activators. 330,000 tested, 1.3% active. AID 504466. HEK293T ELG1-luciferase reporter, luminescence, 16 h; note: % of control where 0% means no effect; nearly all actives have a fitted effect of over 60% in size
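Quantitative HTS format in 1536-well plates. HEK293T ELG1-luciferase reporter cells receive test compound and are incubated 16 hr at 37 °C, 5% CO2; ONE-Glo added, 30 min room temperature, then luminescence read.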
ELG1 DNA repair: ELG1-dependent DNA repair inhibition. HEK293T ELG1-luciferase reporter, luminescence, 16 h; DNA damage induced by 5-fluorouridine. Potency, µM (top dose mostly 46.1 µM), for the others: top-dose activity change, negative = inhibition, most hits filed as inhibitors. 330,000 tested, 2.3% active. AID 504467; note: % is set by controls: 0 for no effect and ±100 for the full control effect; nearly all actives have a fitted effect of over 55% in size
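Overnight (16 hr) co-exposure of 2,000 cells/well to 5-fluorouridine and compound at 37 °C preceded detection. Luciferase was quantified via ONE-Glo luminescence; loss of signal denotes inhibition.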
* = called active by the depositor; ? = inconclusive; nt = no result given; [ ] = remark or other dose. Rows were chosen to be rich in hits. Some 9.3% of all compounds tested hit in one or more screens of this group. Calls come from the whole dose curve; as a rule, active = well fitted curve in the direction sought with a large enough effect; inconclusive = small, poorly fitted or top-dose-only effect, or another doubt; inactive = no such curve, though single readings can be large; an effect the other way counts as inactive or inconclusive. Potency is the fitted concentration of half-maximal effect.

SMILES	NPC1 promoter act	SMN2 splice enh	FLuc modulator	Rab9 promoter act	ELG1 genotoxic	ELG1 DNA repair
C=C(C)C1Cc2nc(N)nc(C)c2C1 (centres undefined)	0.9%	-8.3%	-0.5%	8.5%	8.4%	6.8%
COc1ccc(NC(=O)c2ccc3nccnc3c2)cc1	3.98µM*	12.6µM*	26.9µM*	2µM*	?	?
COc1cc2c(cc1NC(=O)c1ccc3c(c1)OCO3)oc1ccccc12	?	14.1µM*	6.75µM*	3.16µM*	11.6µM*	?
COc1ccc(-c2cc3c(=O)n(CC(=O)NCc4cccnc4)ncn3n2)cc1	1.58µM*	nt	2.13µM*	3.55µM*	?	?
CC1CCc2c(sc3nc(CN4CCOCC4)nc(N4CCc5ccccc5C4)c23)C1 (centres undefined)	-1.0%	-10.1%	6.2%	-4.3%	-1.1%	?
O=S(=O)(Nc1cccc(-c2ccc(N3CCCCCC3)nn2)c1)c1ccccc1	nt	nt	7.57µM*	nt	nt	nt
N#C/C(=C(/O)c1ccc(-c2cccc([N+](=O)[O-])c2)o1)c1nc2ccccc2s1	8.4%	2.4%	3.01µM*	16.9%	-3.5%	-6.9%
C=CC#CC1(O)CC(C)[N+](C)(C)CC1C (centres undefined)	4.4%	6.7%	-8.7%	7.0%	-0.6%	15.5%
O=C(NCCCn1ccnc1)c1sc2cccc(F)c2c1Cl	-3.2%	-11.9%	-9.2%	-1.2%	15.8%	4.2%
COc1ccc2c(c1)OC/C(=C/c1ccc(O)c(O)c1)C2=O	nt	2.7%	nt	nt	nt	nt
Nc1nc(-c2cc(-c3ccccc3)no2)cs1	1µM*	nt	3.01µM*	1µM*	2.06µM*	?
Cc1csc(NC(=O)c2cc(C)oc2C)n1	?	58.0%	21.3µM*	?	12.4%	?
O=C(O)c1cccc(N/N=C/c2ccc(-c3ccccc3)cc2)c1	0.0251µM*	0.199µM*	0.0757µM*	0.0282µM*	0.146µM*	?
CN(C(=O)CSc1nc2c(c(=O)[nH]1)CCCC2)c1ccccc1	nt	nt	-0.7%	nt	nt	nt
CCCc1cc(=O)n2[nH]c(NCc3cccs3)nc2n1	-1.6%	4.7%	-1.2%[2.3 µM]	3.2%	-1.7%	-0.3%
CN(c1ccccc1)S(=O)(=O)c1nnc(NC(=O)COc2ccccc2F)s1	-5.9%	nt	-1.3%	-1.6%	-3.7%	-4.8%
O=C(NCc1cccs1)c1cc(-c2cccs2)on1	3.55µM*	?	?	3.55µM*	?	?
CCOC(=O)Cc1csc(NC(=O)/C=C/c2ccccc2Cl)n1	?	nt	1.2µM*	?	-7.3%	-13.3%
COc1ccc(NC(=O)CSc2nnc3ccc(-c4ccncc4)nn23)cc1	2.3%	nt	3.2%	-4.7%	-24.4%	8.2µM*
CCOC(=O)CSc1nc2c(sc(=S)n2-c2ccccc2)c(=O)[nH]1	-3.6%	-13.1%	0.8%	-6.4%	-1.3%	-2.6%
COc1cc(C(=O)Nc2cccc(-c3cn4cccnc4n3)c2)cc(OC)c1OC	-0.2%	-17.9%	?	6.1%	-10.5%	?
NC(=O)c1cc(-c2ccccc2)nc2ccc(Br)cc12	1.6%	nt	5.2%	1.7%	6.3%	-3.4%
CC(C)=CCN1CCC(n2nccc2NC(=O)c2ccccc2Cl)CC1	-1.0%	nt	0.5%	-6.2%	2.0%	18.3%
CN1CCN(C(=O)Nc2ccccc2CC[N+](=O)[O-])CC1	-2.3%	-14.0%	3.8%	-5.7%	1.9%	-2.4%
Cc1ccsc1/C=N/n1cnnc1	0.0%	nt	-2.7%	-1.0%	0.2%	6.5%
SMILES	NPC1 promoter act	SMN2 splice enh	FLuc modulator	Rab9 promoter act	ELG1 genotoxic	ELG1 DNA repair
CCOc1ccc2oc(C(=O)Nc3ccc4c(c3)OCO4)c(C)c2c1	3.16µM*	nt	5.36µM*	2.82µM*	?	?
CN=c1scc(-c2ccccc2F)n1/N=C/c1ccc[nH]1	-40.6%	-110.4%	0.0269µM*	-29.7%	-17.4%	?
Cc1c(C(=O)O)cccc1-n1c(C)cc(/C=N/NC(=O)c2cc3ccccc3o2)c1C	1.1%	?	?	0.1%	-0.3%	3.6%
CCOc1ccc(-n2c(=S)sc3c(=O)[nH]c(SCC(=O)C(C)(C)C)nc32)cc1	-6.3%	-59.2%	?	-4.0%	-0.3%	14.6µM*
CCOC(=O)c1cccc(NC(=O)c2cccs2)c1	26.8%	-10.7%	21.3µM*	17.6%	?	?
CC(C)c1ccc(/C=N\NC(=O)c2ccc(Cn3cccn3)o2)cc1	?	25.2%	1.35µM*	11.1%	9.6%	?
O=C(Nc1cccc(-c2nc3ccccc3o2)c1)c1cccnc1	-0.8%	-35.4%	?	-0.9%	-6.4%	?
COc1cc(OC)cc(C(=O)N2CCN(Cc3cccc(F)c3)CC2)c1	-3.4%	-1.5%	0.9%	-0.9%	-3.5%	-4.6%
COc1ccc(OCCC(=O)Nc2nccs2)cc1	0.6%	9.6%	?	11.5%	7.8%	-1.0%
Cc1ccc(C)c(OCC(=O)N/N=C\c2cccn2C)c1	0.1%	4.5%	3.0%	-3.4%	-2.3%	-6.5%
CC(C)CC(=O)NC(=S)Nc1ccccn1	7.7%	-1.8%	-12.7%	4.8%	9.0%	?
COc1ccccc1NC(=O)Nc1nc(CC(=O)Nc2ccc(N(C)C)cc2)cs1	0.5%	nt	21.3µM*	-2.0%	?	-5.2%
O=C(O)CSc1c2c(nc3cc(C(=O)Nc4cccc(C(F)(F)F)c4)ccc13)CCC2	-0.8%	nt	26.9µM*	-3.0%	0.0%	?
O=C(O)c1ccc(-c2nc3ccccc3[nH]2)cc1	-1.6%	14.3%	15.1µM*	-10.5%	2.1%	24.8%
Clc1ccc(-c2ccc(/C=N/Nc3cc(N4CCOCC4)nc(N4CCOCC4)n3)o2)cc1	-5.5%	-12.7%	0.0%	-0.9%	-6.3%	5.8µM*
Cn1nnnc1Sc1ncnc2scc(-c3ccc(-c4ccccc4)cc3)c12	nt	nt	nt	nt	-8.5%	?
O=C(/C=C/c1cccs1)c1ccc(N2CCOCC2)cc1	3.55µM*	254.7%	0.239µM*	2.24µM*	?	?
Cc1nnc(SCC(=O)Nc2nccs2)[nH]c1=O	-6.9%	-7.7%	-0.4%	-1.5%	2.6%	6.4%
CCn1cc(C(=O)NC2CCCCCC2)c2cc(OC)c(OC)cc2c1=O	-0.4%	-18.1%	-1.9%	0.4%	-8.7%	13µM*
CC1CN(C(=O)/C=C/c2ccc3c(c2)OCO3)CC(C)O1 (centres undefined)	-2.0%	7.2%	-7.2%	0.0%	2.0%	7.7%
Cc1cc(=O)[nH]c(Nc2ccc(C(=O)OC(C)C)cc2)n1	-0.1%	1.7%	?	1.4%	-2.4%	0.9%
O=C(O)COc1ccccc1/C=N/NC(=O)c1cc(-c2ccccc2)nc2ccccc12	-0.5%	nt	2.69µM*	-2.0%	0.4%	3.4%

Compound activity: PubChem, National Center for Advancing Translational Sciences (NCATS)
